Assay outcomes (PubChem BioAssay)
PAX8 reporter – inhibitors of PAX8-driven TPO luciferase reporter, primary screen, RMG-I cells, single concentration. inhibition, % at 12.6 µM. 360,000 tested, 1.2% active. SteadyGlo, 24 h;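 active = mean replicate inhibition at least 60% with every replicate also reaching 60%; inconclusive = only one of the two criteria is met; inactive = mean below 60% and not all replicates reaching 60%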;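 also: luciferase light reporting Pax8 driven TPO promoter activity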
HIF-2a inh – HIF-2a reporter inhibitors, primary screen, luminescence, 786-0 RCC cells; 786-0 RCC cells HIF-2a reporter, luciferase luminescence, overnight; 360,000 tested, 0.72% active; inhibition, % at 18.8 µM;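 active = inhibition of the luminescence signal of 40% or more relative to plate controls, in a single-dose primary screen at 18.75 µM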
KKLEB cytotox – cytotoxicity in KKLEB CF airway cells, primary screen, cytotoxicity control for CF NF-kB inhibitor project, cell-based, uHTS, fluorescence assay plates. 360,000 tested, 0.36% active. activity change (cytotoxicity), % at 5 µM. KKLEB CF airway cells viability, ATPlite luminescence, overnight; hits give low values; cells stimulated with P. aeruginosa culture filtrate;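 active = corrected activity change at or below -50% at 5 µM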
EWS-Fli block – EWS/Fli-driven NR0B1 reporter inhibitors, primary screen, A673 cells, NR0B1 luciferase, luminescence, MLPCN library; viability-normalised; inhibition, % at 12.6 µM; 350,000 tested, 0.67% active; AID 651661, 2012;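 active = mean inhibition of at least 50% after viability correction, with every replicate also passing that limit; inconclusive = mean reaches 50% but only one of two replicates passes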;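 also: firefly luciferase signal divided by Alamar Blue viability fluorescence both relative to DMSO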
CF NFkB inh – inhibitors of PAF-induced NF-kB signaling, primary screen, cell-based, GFP fluorescence, uHTS; KKLEB NF-kB-GFP reporter, GFP fluorescence overnight; inhibition, % at 5 µM; 360,000 tested, 0.86% active;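 active = at least 50% inhibition at 5 µM, scaled per plate between neutral and stimulator controls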;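 also: PAF is a Pseudomonas aeruginosa culture filtrate used as stimulus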
Large screens that a line does not name were inactive; ! = not confirmed by another sample. Shown are actives, neighbours in structure and some others; about 2.1% of the full set was active somewhere.

CO[C@H]1CN(C)C(=O)c2ccc(NC(=O)C3CCCC3)cc2OC[C@@H](C)N(S(C)(=O)=O)C[C@@H]1C	none (no result: PAX8 reporter, HIF-2a inh, KKLEB cytotox, CF NFkB inh)
CCOC(=O)N1CCN(Cc2ccccc2Cl)CC1	none (no result: PAX8 reporter, EWS-Fli block)
CCC(=O)NC(c1ccccc1OC)c1ccc2cccnc2c1O (stereo unspecified)	none (no result: PAX8 reporter, EWS-Fli block)
C[C@@H]1CN([C@H](C)CO)C(=O)c2cc(NC(=O)Nc3ccc(C(F)(F)F)cc3)ccc2O[C@@H](C)CCCCO[C@@H]1CN(C)C(=O)c1ccccc1	PAX8 reporter 88 (no result: HIF-2a inh, KKLEB cytotox, CF NFkB inh)
CCCCC(=O)NC(c1ccc([N+](=O)[O-])cc1)c1c(O)ccc2ccccc12 (stereo unspecified)	none
COc1ccc(C(=O)Nc2ccc3ncccc3c2)cc1	EWS-Fli block 58
N#C[C@H]1[C@H](c2ccc(C#CC3CCCCC3)cc2)[C@H](CO)N1C(=O)Nc1ccc(F)cc1	PAX8 reporter 92 (no result: HIF-2a inh, KKLEB cytotox, CF NFkB inh)
Cc1ccc(NC(=O)C2CC(=O)N/C(=N/N=C/c3ccco3)S2)cc1C (stereo unspecified)	PAX8 reporter 118
COc1ccc(NC(=O)c2cc3ccccc3oc2=O)c(OC)c1	none
Cc1cc(NC(=O)c2ccccc2)nc2c1c(=O)oc1ccccc12	none
O=C(CCN1C(=O)/C(=C\c2ccccc2)SC1=S)N1CCCCC1	HIF-2a inh 45.3
COc1ccc(S(=O)(=O)N[C@@H]2CC[C@@H](CCNC(=O)c3ccccc3F)O[C@H]2CO)cc1	none (no result: HIF-2a inh, KKLEB cytotox, CF NFkB inh)
CC(C)C(=O)Nc1cccc(COc2ccc(CN(Cc3ccccc3)C(=O)OC(C)(C)C)cc2)c1	PAX8 reporter 72
Cc1cc(NC(=O)c2ccc(S(=O)(=O)N3CCCC3)cc2)nc2c1c(=O)oc1ccccc12	KKLEB cytotox -54 (no result: PAX8 reporter, EWS-Fli block)
CCN(C(=O)COC(=O)c1ccc(S(=O)(=O)N2CCCc3ccccc32)cc1)C1CCS(=O)(=O)C1 (stereo unspecified)	PAX8 reporter 97
O=C(O)CCN1C(=O)/C(=C\c2cccc(Oc3ccccc3)c2)SC1=S	HIF-2a inh 72
C[C@@H]1CCCCO[C@H](CN(C)Cc2ccc(C(=O)O)cc2)[C@H](C)CN([C@H](C)CO)C(=O)c2cc(NC(=O)Nc3ccc(C(F)(F)F)cc3)ccc2O1	none (no result: HIF-2a inh, KKLEB cytotox, CF NFkB inh)
CCOC(=O)N1CCN(Cc2cc(Cl)c3cccnc3c2O)CC1	PAX8 reporter 78 (no result: HIF-2a inh, KKLEB cytotox, CF NFkB inh)
C[C@@H]1CCCCO[C@@H](CN(C)Cc2ccncc2)[C@H](C)CN([C@@H](C)CO)C(=O)c2cc(NC(=O)Nc3ccc(C(F)(F)F)cc3)ccc2O1	PAX8 reporter 93 (no result: HIF-2a inh, KKLEB cytotox, CF NFkB inh)
CCOCc1c(C(=O)NC2=Nc3ccccc3NC(CC)=C2C(=O)OCC)oc2ccccc12	PAX8 reporter 80, KKLEB cytotox -99, CF NFkB inh 86
CCNC(=O)C[C@H]1CC[C@H]2[C@@H](COc3ccc(NC(=O)Nc4cccc(F)c4)cc3C(=O)N2C)O1	none (no result: HIF-2a inh, KKLEB cytotox, CF NFkB inh)
C[C@@H]1CN([C@@H](C)CO)C(=O)c2cc(NC(=O)Cn3cnnn3)ccc2O[C@@H]1CN(C)S(=O)(=O)c1ccc(F)cc1	none (no result: PAX8 reporter, HIF-2a inh, KKLEB cytotox, CF NFkB inh)
N#C[C@@H]1[C@H](c2ccc(C#CC3CCCC3)cc2)[C@@H](CO)N1C(=O)Nc1ccc(F)cc1	none (no result: HIF-2a inh, KKLEB cytotox, CF NFkB inh)
CCCC(=O)Nc1ccc2c(c1)OC[C@@H](C)N(CCC)C[C@H](C)[C@H](OC)CN(C)C2=O	none (no result: HIF-2a inh, KKLEB cytotox, CF NFkB inh)
COc1ccc(/C=N/Nc2cc(C)nc3c(C)cccc23)cc1	EWS-Fli block 67
CCOc1ccc(S(=O)(=O)Nc2cc(SCC(=O)O)c(O)c3ccccc23)cc1	CF NFkB inh 91
COc1ccc(-c2ccc(C3[C@@H]4CN(Cc5cc(OC)cc(OC)c5)C[C@H]3N4)cc2)cc1 (stereo partly specified)	PAX8 reporter 86! (no result: HIF-2a inh, KKLEB cytotox, CF NFkB inh)
CC(=O)N1C[C@@H]2[C@H](c3ccccc31)[C@H](CO)N2S(=O)(=O)c1ccccc1	none (no result: HIF-2a inh, KKLEB cytotox, CF NFkB inh)
O=C(NCc1ccc(F)cc1)C(c1ccccc1)c1ccccc1	none
Cc1c(C(=O)N2CC3(CC(c4cccc(NC(=O)CC(c5ccccc5)c5ccccc5)c4)=NO3)C[C@@H]2C(N)=O)cc([N+](=O)[O-])cc1[N+](=O)[O-] (stereo partly specified)	PAX8 reporter 65
Cc1cc(C)nc(/N=C(\N)Nc2cccc(OCc3ccccc3)c2)n1	EWS-Fli block 53.1
Cc1ccccc1/C=N/n1c(-c2ccccn2)n[nH]c1=S	none
C[C@H](CO)N1C[C@H](C)[C@H](CN(C)C)Oc2c(NS(=O)(=O)c3cn(C)cn3)cccc2C1=O	none (no result: HIF-2a inh, KKLEB cytotox, CF NFkB inh)
Cc1ccc(C)c(S(=O)(=O)Nc2cc(SCC(=O)O)c(O)c3ccccc23)c1	HIF-2a inh 66, KKLEB cytotox -54, CF NFkB inh 81 (no result: PAX8 reporter, EWS-Fli block)
COc1ccccc1S(=O)(=O)N(C)C[C@@H]1OCc2ccccc2-c2c(n(C)c3ccccc23)C(=O)N([C@@H](C)CO)C[C@H]1C	PAX8 reporter 69.2 (no result: HIF-2a inh, KKLEB cytotox, CF NFkB inh)
CN(C)c1ccc(/C=C(\C#N)c2ccccn2)cc1	KKLEB cytotox -91 (no result: EWS-Fli block)
Cc1ccc(-c2ccc([C@H]3[C@@H](CO)N4CCCCN(C(=O)c5ccc(F)cc5)C[C@H]34)cc2)cc1	PAX8 reporter 73 (no result: HIF-2a inh, KKLEB cytotox, CF NFkB inh)
C[C@H]1CCCCO[C@H](CN(C)C(=O)c2ccncc2)[C@@H](C)CN([C@@H](C)CO)C(=O)c2cc(NS(=O)(=O)c3cn(C)cn3)ccc2O1	none (no result: HIF-2a inh, KKLEB cytotox, CF NFkB inh)
Cc1ccc(/C=C2\SC(=S)N(CCC(=O)N3CCCCC3)C2=O)cc1	none
COc1ccc(S(=O)(=O)N(C)C[C@H]2Oc3c(NC(=O)Nc4cccc5ccccc45)cccc3C(=O)N([C@H](C)CO)C[C@@H]2C)cc1	none (no result: PAX8 reporter, HIF-2a inh, KKLEB cytotox, CF NFkB inh)
CCO[C@H]1OC(C(=O)N2CCN(Cc3ccccc3)CC2)=C[C@@H](c2ccc(C(F)(F)F)cc2)[C@@H]1CCCO	PAX8 reporter 90
CC(C)c1cn([C@H]2C[C@@H]3O[C@@H](CO)CC[C@@H]3O[C@@H]2CCc2ccc(C#CC3CCCCC3)cc2)nn1	none (no result: HIF-2a inh, KKLEB cytotox, CF NFkB inh)
COc1ccc(/C=C2/SC(=S)N(CCC(=O)O)C2=O)cc1	HIF-2a inh 85 (no result: PAX8 reporter, EWS-Fli block)
CN(C)CCNC(=O)C(=O)c1c(-c2ccccc2)cc2ccccn12	none
COCC(=O)N1CC2(CN(C(=O)NC(C)C)C2)c2c(n(C)c3cc(OC)ccc23)[C@@H]1CO	none (no result: PAX8 reporter, HIF-2a inh, KKLEB cytotox, CF NFkB inh)
COc1ccc(NC(=O)N2C[C@@H]3N[C@H](C2)C3c2ccc(-c3ccncc3)cc2)cc1 (stereo partly specified)	none (no result: HIF-2a inh, KKLEB cytotox, CF NFkB inh)
